# Source: PubChem (National Center for Advancing Translational Sciences (NCATS))
# Rows were chosen to be rich in hits. Some 10% of all compounds tested hit in one or more screens of this group.
# HEK293 tox – HEK 293 cell cytotoxicity. HEK 293 viability, ATP luminescence (CellTiter-Glo), 48-72 h. Potency, µM (doses to about 115 µM), for the others: at the highest dose activity change, negative = cytotoxicity, usual class: inhibitors. hit rate 6.6% among 94,000; further: nearly all actives have a fitted effect of over 60% in size
#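 qHTS cytotoxicity; HEK 293, 250 cells/well; compound pinned; 48 or 72 hr, 37 degree Celsius, 5% CO2, 95% humidity; CellTiter-Glo, 10 min RT; luminescence (ATP).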
# Luciferase inh – inhibitors of firefly (Photinus pyralis) luciferase | P08659 | purified P. pyralis luciferase, luminescence, biochemical | Potency, µM (top dose mostly 115 µM), hits mostly inhibitors | hit rate 2.5% among 76,000 | AID 1347043; further: nearly all actives have a fitted effect of over 65% in size
#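 FLuc 10nM, D-luciferin 10uM, ATP 10uM, Mg acetate 10mM, Tris acetate pH 7.5, Tween/BSA; cpd qHTS; enzyme added last; CCD luminescence.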
# GPT2 inhibitor – inhibitors of human GPT2 alanine aminotransferase. Q8TD30. Recombinant GPT2, coupled pyruvate oxidase/HRP Amplex Red fluorescence. Potency, µM (titrated, usually from 57.7 µM), without a hit: at the top dose activity change, negative = inhibition, actives largely listed as inhibitors. hit rate 0.25% among 100,000. AID 1671188; further: nearly all actives have a fitted effect of over 60% in size
# Target sequence (Q8TD30 whole entry, looked up): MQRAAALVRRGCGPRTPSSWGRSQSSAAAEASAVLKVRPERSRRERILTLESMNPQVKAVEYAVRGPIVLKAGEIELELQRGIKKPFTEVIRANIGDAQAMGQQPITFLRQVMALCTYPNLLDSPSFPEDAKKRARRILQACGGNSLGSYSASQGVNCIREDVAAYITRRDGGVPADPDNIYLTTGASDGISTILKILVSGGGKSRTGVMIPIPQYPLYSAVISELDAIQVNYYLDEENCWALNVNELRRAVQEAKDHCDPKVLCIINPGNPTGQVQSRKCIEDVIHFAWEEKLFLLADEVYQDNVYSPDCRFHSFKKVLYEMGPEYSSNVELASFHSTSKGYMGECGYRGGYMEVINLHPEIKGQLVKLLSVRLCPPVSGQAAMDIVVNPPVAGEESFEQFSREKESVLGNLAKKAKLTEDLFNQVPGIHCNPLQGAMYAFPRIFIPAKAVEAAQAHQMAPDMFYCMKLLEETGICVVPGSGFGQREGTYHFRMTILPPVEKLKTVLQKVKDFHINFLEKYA
#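 Recombinant GPT2 (10ng/uL) with 250uM a-KG and 2mM L-alanine, 30 min at room temperature, in HEPES pH 7.5 buffer. Pyruvate detected by pyruvate oxidase/HRP/Amplex Red fluorescence after 30 min in the dark; AOA (50uM) as positive control.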
# NPR1 antag – antagonists of human natriuretic peptide receptor Npr1; P16066; Potency, µM (highest dose often 46.3 µM), inactives show at the highest dose activity change, negative = inhibition, usual class: inhibitors; AID 1347048; HEK293 hNpr1 GloSensor cGMP, ANP-stimulated luminescence; hit rate 1.6% among 76,000; calls by dose curve; further: nearly all actives have a fitted effect of over 60% in size
#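 Compound pre-incubated 30 min at room temperature on GloSensor-loaded HEK293 cells stably carrying hNpr1 and the pGS-40F cGMP biosensor. Stimulation uses hNppA at 0.1 nM final; luminescence is taken at baseline and 20 min post-agonist.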
# 3T3 cytotox – cytotoxic compounds in NIH 3T3 cells; NIH 3T3 viability, CellTiter-Glo ATP luminescence, 48-72 h; Potency, µM (doses to about 96.7 µM), without a hit: at the highest dose activity change, negative = cytotoxicity, actives largely listed as inhibitors; hit rate 4.3% among 94,000; AID 1345082; further: nearly all actives have a fitted effect of over 55% in size
#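 Luminescent ATP readout (CellTiter-Glo, 10 min RT) after 48 or 72 hr compound exposure of NIH 3T3 cells seeded at 400 cells/well in 1536-well format; quantitative HTS.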
# An asterisk follows results filed as active; i = inactive; ? = inconclusive; nt = no result given; ! = not active in a repeat; [ ] = remark or other dose. Unless noted, the call rests on the fitted dose curve; in most records, active means well fitted curve in the direction sought with a large enough effect; inconclusive means small, poorly fitted or top-dose-only effect, or another doubt; inactive means no such curve, though single readings can be large; an effect the other way counts as inactive or inconclusive. On the % scale 0 is the no-effect control and ±100 the full control effect; potency means the concentration at half of the fitted maximal effect.
SMILES,HEK293 tox,Luciferase inh,GPT2 inhibitor,NPR1 antag,3T3 cytotox
Cc1cc(=O)n(CC(=O)Nc2ccc(C)c(Cl)c2)c(N2CCN(c3ccccc3)CC2)n1,?,i,i,-10%,?
O=C(NCCC1CCN(C(=O)Nc2cc(F)cc(F)c2)CC1)c1cccs1,?,?,i,1%,?
COc1cccc(-c2ccc(C(=O)N3CCC(NC(=O)c4ccccc4)CC3)cc2)c1,45µM*,nt,i,nt,?
Cn1cc(CN2CCOc3cc([S+](=O)([O-])Nc4ccccc4)ccc3C2)cn1,?,i,3%[88.5 µM],-7%[70.6 µM],-21%[138 µM]
Cc1nc(CN2Cc3nc(-c4ccc(Cl)cc4)ccc3OCC2=O)cs1,?,i,-2%[88.5 µM],?,?
CCn1cc(C(=O)N2CCC3(CC2)CN(Cc2ccccc2)CC3CO)cn1 (stereo not drawn),?,i,-25%,-2%,-18%
Cc1cn2nc(C(=O)NCc3ccc(F)cc3F)cc2c(N(C)Cc2ccccc2)n1,?,i,-10%,2%,35µM*
O=C(NCc1ccc(F)cc1)c1cn2cc(-c3ccc(C(F)(F)F)cc3)sc2n1,50µM*,nt,?,nt,?
Cc1ccc(-n2nc(C)c([C@@H]3C=C[C@@H](NC(=O)NC4CCCCC4)C3)c2C)cc1Cl,?,8.9µM*,-10%[88.5 µM],-20%[70.6 µM],?
Cn1c(C(=O)NCCc2cnc[nH]2)nc2nc(-c3ccccc3)c(Cl)cc21,?,?,i,-13%[70.6 µM],28µM*
O=C1CC2(CCN([S+](=O)([O-])c3cccc(C(F)(F)F)c3)CC2)Oc2ccccc21,?,i,i,0%,?
CCS(=O)(=O)N(C1CC1)C1CCOC2(CCN(C(=O)Cc3cccc(F)c3)CC2)C1 (stereo not drawn),?,i,1%,-3%,-24%
O=C(Cc1ccc(N(Cc2ccc(F)cc2)C(=O)c2ccco2)cc1)Nc1ccc(F)cc1,?,i,i,-3%,32µM*
O=C(c1cccc(Cl)c1)N1CCN(c2cc(-c3ccc(Cl)cc3)[nH]n2)CC1,45µM*,i,0%,?,35µM*
COc1ccc(C(=O)N2CCC(N3C(=O)c4c(c(C)nn4-c4ccccc4)C3C3CC3)C2)cc1 (stereo not drawn),45µM*,nt,nt,nt,?
CC1CCC2(CC1)NC(=O)N(CC(=O)Nc1ccc(Cl)cc1)C2=O (stereo not drawn),?,i,i,1%,11µM*
COc1ccccc1C(=O)N1CC2(C1)NC(=O)c1ccccc1O2,-24%[172 µM],i,0%[88.5 µM],2%[70.6 µM],-16%[138 µM]
COc1ccccc1Cn1c(=O)c(C(=O)N2CCN(C(=O)Nc3ccccc3)CC2)nc2cccnc21,1%,nt,3%,nt,-24%
CCOC(=O)C[C@@H]1C[C@@H](C(C)C)[C@H](CNS(=O)(=O)c2ccc(OC)cc2)C=C1C,40µM*,i,0%[88.5 µM],-16%[70.6 µM],?
COc1ccc(C(=O)Nc2cc(-c3ccncc3)nn2-c2ccccc2)cc1,?,nt,5%,nt,?
N#Cc1ccc2nc([C@H]3CCN(Cc4ccccn4)C3)[nH]c2c1,100µM*,?,-9%[88.5 µM],4%[70.6 µM],63µM*
O=C1c2c(nc(COc3ccc4c(c3)OCO4)n2Cc2ccccc2)NCCN1CC1CCOCC1,?,i,i,-1%,-27%
COCc1ccc2c(c1)c(OC(C)(C)C(=O)NCc1cnccn1)nn2Cc1ccccc1,?,i,0%,4%,40µM*
COc1ccc(S(=O)(=O)NC[C@@H]2C=C(C)[C@H](CC(=O)N3CCN(c4ccccn4)CC3)C[C@H]2C(C)C)cc1,?,i,-6%,-17%,8.9µM*
O=C(COc1ccccc1)N1CCc2c(n(Cc3cccnc3)n(CCc3ccccc3)c2=O)C1,-32%,i,i,-5%,35µM*
SMILES,HEK293 tox,Luciferase inh,GPT2 inhibitor,NPR1 antag,3T3 cytotox
O=C(NCc1cccs1)c1cc2n(n1)CC(c1ccc(Cl)cc1)OC2 (stereo not drawn),?,i,i,-26%,?
COc1ccc(-c2cc(N3CCCC(NC(=O)c4sccc4C)C3)n[nH]2)cc1 (stereo not drawn),?,25µM*,-26%,-13%,-26%
COC(=O)[C@@H]1Cc2c([nH]c3ccccc23)[C@H]2C[C@@H](NCCNC(C)=O)C[C@@H](c3ccc(C(F)(F)F)cc3)N21,25µM*,i,?,-9%,20µM*
COc1ccc(-c2ccc3ncc(Nc4ccncc4)n3n2)cn1,100µM*,i,-14%[88.5 µM],-3%[70.6 µM],?
Cc1ccc(Nc2ccnc(N3CCN(C(=O)c4ccc(C)cc4)CC3)n2)cc1,?,nt,0%,nt,?
Cn1ncc2c(C(=O)NCc3cccc(F)c3)cc(-c3ccc(Cl)cc3)nc21,45µM*,nt,i,nt,?
CC(C)c1noc(-c2ccn3c(CNC(=O)c4ccco4)nnc3c2)n1,?,i,i,12%,-14%
Cn1ncc2c(C(=O)NCCc3ccc(Cl)cc3)cc(-c3ccc(Cl)cc3Cl)nc21,?,nt,-9%,nt,?
CN(Cc1ccc(F)cc1)c1ccc2ncc(Nc3cccc(N[S+](C)(=O)[O-])c3)n2n1,35µM*,i,-9%,?,32µM*
O=c1cc(N2CCOCC2)oc2c(-c3ccncc3)nccc12,?,i,i,0%[70.6 µM],22µM*
COc1ccc(CN2Cc3cc(NC(=O)c4ccccc4OC)ccc3OCC2=O)c(OC)c1,40µM*,i,i,-15%,25µM*
Cc1ccsc1C(=O)N1CCC(Oc2cccnc2)C1 (stereo not drawn),8%,i,i,4%,i
CC1(COc2ccccc2)COc2ccc(C(=O)Nc3ccccc3)cc2N1 (stereo not drawn),71µM*,i,-13%[88.5 µM],-6%[70.6 µM],?
COc1ncccc1-c1cccc(COc2ccc3c(cnn3CC[S+](C)(=O)[O-])c2)c1,28µM*,16µM*,1%[88.5 µM],35µM*,?
Cc1cc(F)ccc1-c1[nH]nc2ncc(-c3cccnc3)nc12,?,i,2%[88.5 µM],-20%[70.6 µM],-29%[138 µM]
COc1ccc(NC(=O)N2CCC(c3noc(-c4cccnc4)n3)C2)cc1 (stereo not drawn),?,i,i,3%,-26%
COc1cccc(C(=O)NC(C(=O)N2CCCCC2)C2CCN(C(=O)c3ccc(F)cc3)CC2)c1 (stereo not drawn),i,i,i,6%,-2%
COc1ccc(-c2nc(CN3CCC(CO)CC3)c(C)o2)c2ccccc12,20µM*,i,i[11.5 µM],9%,?
CC(C)C(=O)N1CCN(c2nccc(Nc3ccccc3Cl)n2)CC1,40µM*,nt,i,nt,?
O=C(Nc1cccc(F)c1)c1cc2n(n1)CC(c1ccc(Br)cc1)OC2 (stereo not drawn),?,?,i,-26%,?
Cc1cccc(CN2CCNc3cnc(Oc4ccccc4)cc3C2)c1,89µM*,i,-8%[88.5 µM],-14%[70.6 µM],-28%[138 µM]
COc1ccc(CCC(=O)N2CCCCCCNC(=O)[C@@H]3C[C@@H](c4nc(C(C)C)no4)C[C@@H]32)cc1,-8%,i,i,-13%,-29%
c1ccc(Oc2cc3c(cn2)NCCN(Cc2ccc4[nH]ccc4c2)C3)cc1,89µM*,i,-2%[88.5 µM],?,?
O=C(CCc1c[nH]c2ccccc12)NCC12CCCC=C1N(CC1CC1)C(=O)CC2 (stereo not drawn),?,i,i,-1%,-29%
COc1ccc(C2(C(=O)N3c4ccccc4CC3c3noc(C4CCOCC4)n3)CC2)cc1 (stereo not drawn),?,25µM*,-9%,-4%,?
Cc1ccccc1C(=O)N1CCN(c2cc(-c3ccc(F)cc3)[nH]n2)CC1,?,i,i,-21%,?
